Experimental data as given in the supplement of paper PMC10849652.
Of roughly 7,900 targets only a part is listed; those with a hit were picked by preference. About 0.6% of all pairs of compound and target were hits.

Each target was assayed with c1cn2cc(-c3ccc4cn[nH]c4c3)nc(Nc3ccc(N4CCOCC4)cc3)c2n1 [entospletinib] (assay: log2 fold change, soluble protein after heating vs DMSO (PISA); higher = thermal stabilisation; K562 cells, 10 uM, 30 min; active = over 0.2 and 3.5 SD of the protein, either way, in both replicates (recomputed)).
Procedure, shortened: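 K562 cells (2×10^6 cells/mL) were treated with 10 μM compound for 30 min, and aliquots were heated for 3 min over 48°C-58°C. Pooled aliquots were extracted in PBS with 0.5% NP-40 at 4°C, and the supernatant after 21,000xg for 90 min was measured by TMTpro 16plex LC-MS/MS with channel sums equalised. Reported thermal stability, relative to control samples and from duplicates, is a log2 fold change.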

Sequence of UniProt Q8N4H5 (Q8N4H5 whole entry, looked up): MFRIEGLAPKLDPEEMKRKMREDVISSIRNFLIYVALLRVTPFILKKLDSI
Sequence of UniProt Q5T3F8 (Q5T3F8 whole entry, looked up): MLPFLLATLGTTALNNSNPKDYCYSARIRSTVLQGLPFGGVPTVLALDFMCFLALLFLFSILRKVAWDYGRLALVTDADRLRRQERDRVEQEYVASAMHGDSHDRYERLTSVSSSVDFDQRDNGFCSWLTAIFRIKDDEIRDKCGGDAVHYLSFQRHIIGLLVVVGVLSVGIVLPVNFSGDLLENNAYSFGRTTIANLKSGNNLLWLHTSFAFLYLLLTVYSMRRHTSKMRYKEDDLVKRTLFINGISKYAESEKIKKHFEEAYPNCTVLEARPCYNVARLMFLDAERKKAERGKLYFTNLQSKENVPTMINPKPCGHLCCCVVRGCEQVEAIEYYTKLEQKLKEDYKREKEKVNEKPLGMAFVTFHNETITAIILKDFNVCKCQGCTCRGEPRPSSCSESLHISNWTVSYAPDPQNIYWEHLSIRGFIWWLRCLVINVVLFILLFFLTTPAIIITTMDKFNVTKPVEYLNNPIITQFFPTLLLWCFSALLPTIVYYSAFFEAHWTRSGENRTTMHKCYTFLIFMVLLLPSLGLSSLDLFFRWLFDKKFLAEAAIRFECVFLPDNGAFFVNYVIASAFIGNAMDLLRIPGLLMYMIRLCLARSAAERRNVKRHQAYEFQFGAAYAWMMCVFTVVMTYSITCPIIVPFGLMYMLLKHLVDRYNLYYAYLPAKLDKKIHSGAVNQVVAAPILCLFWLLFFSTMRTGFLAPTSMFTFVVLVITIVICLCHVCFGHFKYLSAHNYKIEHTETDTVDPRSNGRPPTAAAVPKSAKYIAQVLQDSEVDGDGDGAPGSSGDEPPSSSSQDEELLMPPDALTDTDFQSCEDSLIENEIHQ
Sequence of UniProt Q86SZ2 (Q86SZ2 whole entry, looked up): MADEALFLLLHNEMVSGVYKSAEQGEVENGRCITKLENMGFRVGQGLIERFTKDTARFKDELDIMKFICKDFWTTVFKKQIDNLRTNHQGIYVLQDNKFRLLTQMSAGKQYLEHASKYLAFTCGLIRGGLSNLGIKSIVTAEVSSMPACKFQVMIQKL
Sequence of UniProt Q9HCN3 (Q9HCN3 whole entry, looked up): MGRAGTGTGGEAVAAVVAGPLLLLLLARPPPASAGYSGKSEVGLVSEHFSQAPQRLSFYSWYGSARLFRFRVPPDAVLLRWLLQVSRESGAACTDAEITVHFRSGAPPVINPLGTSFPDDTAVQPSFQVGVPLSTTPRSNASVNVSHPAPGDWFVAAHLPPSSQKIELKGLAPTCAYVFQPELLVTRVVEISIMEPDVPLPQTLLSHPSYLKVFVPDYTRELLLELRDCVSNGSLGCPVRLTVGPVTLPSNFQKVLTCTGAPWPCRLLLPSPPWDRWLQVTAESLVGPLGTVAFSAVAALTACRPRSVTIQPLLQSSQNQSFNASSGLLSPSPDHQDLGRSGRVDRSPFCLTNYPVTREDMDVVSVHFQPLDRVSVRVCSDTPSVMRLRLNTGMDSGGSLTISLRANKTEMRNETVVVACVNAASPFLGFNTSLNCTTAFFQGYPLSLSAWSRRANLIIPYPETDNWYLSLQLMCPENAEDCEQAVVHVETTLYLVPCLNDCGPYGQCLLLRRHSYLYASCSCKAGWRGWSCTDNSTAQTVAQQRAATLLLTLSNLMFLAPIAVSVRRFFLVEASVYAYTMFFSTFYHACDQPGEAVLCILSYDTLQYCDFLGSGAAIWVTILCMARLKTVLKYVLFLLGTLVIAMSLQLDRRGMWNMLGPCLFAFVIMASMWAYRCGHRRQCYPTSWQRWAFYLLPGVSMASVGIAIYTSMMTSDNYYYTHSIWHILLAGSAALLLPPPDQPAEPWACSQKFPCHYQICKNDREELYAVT
Sequence of UniProt Q969T4 (Q969T4 whole entry, looked up): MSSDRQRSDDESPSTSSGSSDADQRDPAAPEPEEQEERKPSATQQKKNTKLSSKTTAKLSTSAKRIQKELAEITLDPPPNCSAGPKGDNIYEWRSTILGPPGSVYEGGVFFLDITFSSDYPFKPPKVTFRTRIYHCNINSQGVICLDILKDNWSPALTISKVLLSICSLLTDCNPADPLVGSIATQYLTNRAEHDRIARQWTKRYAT
Sequence of UniProt Q16881 (Q16881 whole entry, looked up): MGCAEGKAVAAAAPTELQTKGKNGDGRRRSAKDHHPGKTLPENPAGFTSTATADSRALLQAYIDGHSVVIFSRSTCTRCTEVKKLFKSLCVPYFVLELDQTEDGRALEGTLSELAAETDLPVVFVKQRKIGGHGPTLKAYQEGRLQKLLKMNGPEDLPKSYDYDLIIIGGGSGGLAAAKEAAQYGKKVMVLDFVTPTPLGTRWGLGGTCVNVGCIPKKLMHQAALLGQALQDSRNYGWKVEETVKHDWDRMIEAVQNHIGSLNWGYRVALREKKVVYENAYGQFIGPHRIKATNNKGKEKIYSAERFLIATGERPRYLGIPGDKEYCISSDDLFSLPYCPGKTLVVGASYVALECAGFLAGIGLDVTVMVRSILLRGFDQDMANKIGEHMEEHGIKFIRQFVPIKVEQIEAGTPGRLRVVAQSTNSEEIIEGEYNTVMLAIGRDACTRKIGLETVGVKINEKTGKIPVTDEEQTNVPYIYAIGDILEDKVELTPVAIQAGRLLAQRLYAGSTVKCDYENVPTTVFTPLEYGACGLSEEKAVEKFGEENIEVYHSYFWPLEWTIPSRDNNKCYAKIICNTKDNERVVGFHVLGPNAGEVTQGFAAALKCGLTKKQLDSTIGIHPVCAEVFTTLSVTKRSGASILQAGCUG
Sequence of UniProt Q5BJH2 (Q5BJH2 whole entry, looked up): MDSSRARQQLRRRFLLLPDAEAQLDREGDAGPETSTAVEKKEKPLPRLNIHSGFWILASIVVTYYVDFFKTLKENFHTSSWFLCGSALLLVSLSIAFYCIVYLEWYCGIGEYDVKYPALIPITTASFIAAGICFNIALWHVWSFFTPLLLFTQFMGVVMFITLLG
Sequence of UniProt Q8NCE0 (Q8NCE0 whole entry, looked up): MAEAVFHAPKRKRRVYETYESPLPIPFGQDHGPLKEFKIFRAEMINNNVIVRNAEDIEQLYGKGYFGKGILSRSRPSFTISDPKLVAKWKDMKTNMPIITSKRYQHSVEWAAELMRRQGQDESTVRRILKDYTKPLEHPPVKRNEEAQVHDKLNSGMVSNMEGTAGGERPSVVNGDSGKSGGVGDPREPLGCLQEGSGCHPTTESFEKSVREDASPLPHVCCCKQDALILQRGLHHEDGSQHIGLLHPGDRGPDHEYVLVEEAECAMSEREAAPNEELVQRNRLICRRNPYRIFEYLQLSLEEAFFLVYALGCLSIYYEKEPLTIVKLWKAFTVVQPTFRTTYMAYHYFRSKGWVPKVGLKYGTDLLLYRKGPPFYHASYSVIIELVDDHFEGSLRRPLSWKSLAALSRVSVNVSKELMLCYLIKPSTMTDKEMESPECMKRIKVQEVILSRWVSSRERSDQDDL
Sequence of UniProt O94967 (O94967 whole entry, looked up): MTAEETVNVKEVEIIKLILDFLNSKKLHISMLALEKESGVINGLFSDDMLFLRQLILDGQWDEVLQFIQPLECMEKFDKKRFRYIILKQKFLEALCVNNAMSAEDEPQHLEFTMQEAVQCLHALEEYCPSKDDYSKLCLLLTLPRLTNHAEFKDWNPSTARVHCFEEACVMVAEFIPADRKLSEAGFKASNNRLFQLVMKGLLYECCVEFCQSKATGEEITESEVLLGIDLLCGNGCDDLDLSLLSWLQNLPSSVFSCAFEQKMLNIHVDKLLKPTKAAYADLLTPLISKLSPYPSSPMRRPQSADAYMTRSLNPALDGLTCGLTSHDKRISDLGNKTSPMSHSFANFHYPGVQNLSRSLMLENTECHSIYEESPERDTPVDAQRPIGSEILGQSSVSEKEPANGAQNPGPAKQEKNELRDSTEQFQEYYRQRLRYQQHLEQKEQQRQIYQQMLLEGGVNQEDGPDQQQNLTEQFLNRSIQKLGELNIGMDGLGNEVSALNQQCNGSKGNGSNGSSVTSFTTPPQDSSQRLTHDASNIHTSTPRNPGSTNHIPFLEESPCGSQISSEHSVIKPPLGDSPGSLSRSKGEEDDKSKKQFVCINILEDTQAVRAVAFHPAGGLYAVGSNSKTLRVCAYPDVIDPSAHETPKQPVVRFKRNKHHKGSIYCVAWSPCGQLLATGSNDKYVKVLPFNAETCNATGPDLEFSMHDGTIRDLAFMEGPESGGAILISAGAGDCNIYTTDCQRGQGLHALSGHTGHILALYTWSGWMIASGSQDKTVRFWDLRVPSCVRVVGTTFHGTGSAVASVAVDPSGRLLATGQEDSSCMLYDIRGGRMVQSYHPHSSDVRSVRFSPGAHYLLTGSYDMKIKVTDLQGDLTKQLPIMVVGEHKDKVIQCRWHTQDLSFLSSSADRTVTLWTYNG
Sequence of UniProt Q5R3I4 (Q5R3I4 whole entry, looked up): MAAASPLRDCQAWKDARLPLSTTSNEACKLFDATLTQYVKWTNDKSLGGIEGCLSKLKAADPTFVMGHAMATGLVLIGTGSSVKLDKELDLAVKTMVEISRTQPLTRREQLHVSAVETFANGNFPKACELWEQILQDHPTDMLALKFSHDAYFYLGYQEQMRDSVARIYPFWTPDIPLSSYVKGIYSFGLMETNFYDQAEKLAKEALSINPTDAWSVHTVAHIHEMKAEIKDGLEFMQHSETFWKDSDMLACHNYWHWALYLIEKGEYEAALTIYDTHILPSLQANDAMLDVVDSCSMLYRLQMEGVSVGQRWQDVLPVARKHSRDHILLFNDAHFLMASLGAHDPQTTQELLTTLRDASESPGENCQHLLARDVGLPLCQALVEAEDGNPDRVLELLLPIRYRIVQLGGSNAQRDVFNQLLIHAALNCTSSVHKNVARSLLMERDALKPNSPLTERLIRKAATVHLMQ
Sequence of UniProt P61960 (P61960 whole entry, looked up): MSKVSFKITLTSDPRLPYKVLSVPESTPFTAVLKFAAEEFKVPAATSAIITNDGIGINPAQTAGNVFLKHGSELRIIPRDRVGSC

log2 fold change, inactive:
TMEM63B (UniProt Q5T3F8) 0.011
WDR46 (UniProt O15213) 0.01
USP25 isoform 3 (UniProt Q9UHP3) 0
TXNRD1 isoform 7 (UniProt Q16881) 0.04
UFM1 isoform 2 (UniProt P61960) 0.079
TSEN2 (UniProt Q8NCE0) -0.041
TUBA4A (UniProt P68366) -0.031
WDR47 (UniProt O94967) 0.011
TMEM8A (UniProt Q9HCN3) -0.002
USP3 (UniProt Q9Y6I4) -0.003
TP53BP1 isoform 2 (UniProt Q12888) 0.087
VPS52 (UniProt Q8N1B4) 0.062
TNPO1 (UniProt Q92973) -0.001
TTI2 (UniProt Q6NXR4) 0.062
VPS39 (UniProt Q96JC1) -0.007
U2AF1L5 (UniProt P0DN76) -0.497
VRK1 (UniProt Q99986) -0.149
TRAPPC6B (UniProt Q86SZ2) -0.003
UBE3D (UniProt Q7Z6J8) 0.091
VPS8 (UniProt Q8N3P4) 0.034
WASH2P (UniProt Q6VEQ5) 0.015
TTC38 (UniProt Q5R3I4) -0.114
VPS13B (UniProt Q7Z7G8) 0.053
TMEM128 (UniProt Q5BJH2) 0.018
TRIM44 (UniProt Q96DX7) 0.007
UGGT1 (UniProt Q9NYU2) -0.018
WDR4 (UniProt P57081) -0.027
TPP1 (UniProt O14773) -0.018
TMEM87B (UniProt Q96K49) 0.063
UBE2Q1 (UniProt Q7Z7E8) 0.007
VDAC1 (UniProt P21796) -0.012
TRMT10A (UniProt Q8TBZ6) -0.055
VDAC1 (UniProt C9JI87) -0.088
VWA8 (UniProt A3KMH1) -0.03
VPS11 (UniProt Q9H270) 0.04
UBE2E3 (UniProt Q969T4) -0.002
UBE4B isoform 4 (UniProt O95155) -0.03
WAPL isoform 3 (UniProt Q7Z5K2) -0.037
TOMM5 isoform 2 (UniProt Q8N4H5) -0.033
UBAP1 isoform 4 (UniProt Q9NZ09) 0.005
